# Laboratory results: the supplement of paper PMC9177965
# Tested on: HT29 RNF43 G659fs (RNF43 659mut, CRISPR-edited)
# Test: cell viability activity relative to DMSO (negative = inhibition); higher = more viable cells (less growth inhibition)
# Details: 5 µM; 96 h
# Description: (§1)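 Broad Repurposing Library primary screen at a single dose of 5 uM. HT29 sg-Ctrl and HT29 RNF43 G659fs CRISPR-edited isogenic cells were seeded at 2500 cells/well in 384-well plates in duplicate and treated for 96 h. Viability was read by CellTiter-Glo and reported as % activity relative to DMSO, with MG132 as the positive control (negative = growth inhibition).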
row,Compound,cell viability activity [%]
1,COc1ccc(NC(=O)c2ccc(-c3ccc(-c4noc(C)n4)cc3C)cc2)cc1N1CCN(C)CC1,-61
2,COc1ccc(CCCOC(Cn2ccnc2)c2ccc(OC)cc2)cc1 (centres undefined),-67.2
3,CN(C)CCOc1ccc(-c2nc(-c3ccncc3)c(-c3ccc4c(c3)CC/C4=N\O)[nH]2)cc1,-44.3
4,Cc1c(C2CCN(CCc3ccccc3)CC2)noc1-c1ccc(Cl)cc1,-38
5,COc1cc2c(Nc3ccc(Cl)c(Cl)c3F)ncnc2cc1OC[C@@H]1C[C@@H]2CN(C)C[C@@H]2C1,-90.6
6,CC(=O)NCC(=O)N1[C@@H]2CC[C@H]1c1ccc(Nc3ncc(C(F)(F)F)c(NC4CCC4)n3)cc12,-41.1
7,COC(=O)C1=C(C)NC(C)=C(C(=O)OCCCN2CCC(c3ccccc3)(c3ccccc3)CC2)[C@@H]1c1cccc([N+](=O)[O-])c1,-65.6
8,Cc1c(C(=O)N2CCOc3ccc(-c4ccc(N)nc4)cc3C2)ccc(S(C)(=O)=O)c1F,-41.2
9,CC(C)[C@H]1c2ccc(F)cc2CC[C@@]1(CCN(C)CCCc1nc2ccccc2[nH]1)OC(=O)C1CC1,-90
10,Cc1cnc(Nc2ccc(N3CCN(C)CC3)cc2)nc1Nc1cccc(S(=O)(=O)NC(C)(C)C)c1,-83.9
11,O=C(CCCCCN1C(=O)c2cccc3cccc(c23)C1=O)NO,-79.1
12,Cc1ccc(C(=O)Nc2cccc(C(F)(F)F)c2)cc1Nc1nc(-c2cccnc2)nc2c1cnn2C,-36.8
13,Cc1cnc(Nc2ccc(OCCN3CCCC3)cc2)nc1Nc1cccc(S(=O)(=O)NC(C)(C)C)c1,-95
14,CC(NCCC(c1ccccc1)c1ccccc1)c1ccccc1 (centres undefined),-64.5
15,O=C(O)c1ccccc1-c1c2cc(I)c(=O)c(I)c-2oc2c(I)c(O)c(I)cc12,-23
16,CC(C)c1cc(-c2n[nH]c(=O)n2-c2ccc3c(ccn3C)c2)c(O)cc1O,-87.1
17,CNC(=O)c1c(F)cccc1Nc1nc(Nc2cc3c(cc2OC)CCN3C(=O)CN(C)C)nc2[nH]ccc12,-31.8
18,O=[N+]([O-])c1ccc2c(c1)S(=O)(=O)C=C2,-95
19,COc1ccc(NC(=O)c2ccc(-c3ccc(-c4noc(C)n4)cc3C)cc2)cc1OCCN(C)C,-93.7

row,Compound,cell viability activity [%]
1,COC(=O)C[C@](O)(CCCC(C)(C)O)C(=O)O[C@@H]1C(OC)=C[C@]23CCCN2CCc2cc4c(cc2[C@H]13)OCO4,-92.7
2,CC(C)(C)c1ccc(C(=O)CCCN2CCC(OC(c3ccccc3)c3ccccc3)CC2)cc1,-79.7
3,CN[C@H](C(=O)N[C@H](C(=O)N(C)[C@H](/C=C(\C)C(=O)O)C(C)C)C(C)(C)C)C(C)(C)c1ccccc1,-56.6
4,O=C1C(Cl)=C(NCCN2CCOCC2)C(=O)c2ncccc21,-46.3
5,CC(=O)c1cc2c(o1)C(=O)c1ccccc1C2=O,-97.1
6,CC(C)C[C@H](NC(=O)CNC(=O)c1cc(Cl)ccc1Cl)B(O)O,-94.3
7,CC(=O)OC1CC2CCC1(C)C2(C)C (centres undefined),-28.1
8,CCCS(=O)(=O)Nc1ccc(F)c(C(=O)c2c[nH]c3ncc(-c4ccc(Cl)cc4)cc23)c1F,-35.4
9,COc1cc(OC)cc(N(CCNC(C)C)c2ccc3ncc(-c4cnn(C)c4)nc3c2)c1,-70.3
10,CC1=C(C(=O)OC2CCCCC2)C(c2ccc([N+](=O)[O-])cc2)C2=C(CC(C)(C)CC2=O)N1 (centres undefined),-27.1
11,O=C(c1cn(Cc2cncn2Cc2ccc(Br)cc2)cc1-c1cccc2ccccc12)N1CCOCC1,-42.8
12,Cc1ccc(C(=O)N(CCCN)[C@@H](c2oc3cc(Cl)ccc3c(=O)c2Cc2ccccc2)C(C)C)cc1,-63.6
13,COc1ccc(F)c(F)c1C(=O)c1cnc(NC2CCN(S(C)(=O)=O)CC2)nc1N,-69
14,CCNC(=O)c1noc(-c2cc(C(C)C)c(O)cc2O)c1-c1ccc(CN2CCOCC2)cc1,-86.6
15,COc1ccc(S(=O)(=O)N(C(C)=O)c2ccccc2/C=C/c2cc[n+]([O-])cc2)cc1,-65.7
16,COc1cc([C@@H]2c3cc4c(cc3[C@@H](O[C@@H]3O[C@@H]5CO[C@@H](C)O[C@H]5[C@H](O)[C@H]3O)[C@H]3COC(=O)[C@H]23)OCO4)cc(OC)c1OP(=O)(O)O,-25.3
17,Cc1c(C(=O)Nc2ccc(N3CCC(N4CCOCC4)CC3)c(C#N)c2)cnn1-c1ccc(Cl)cc1,-36.4
18,NCCCCNCCCN,-26.8

# Tested on: HT29 sg-Ctrl (RNF43 wildtype)
# Test: as above
# Details: 5 µM; 96 h
# Description: as §1
row,Compound,cell viability activity [%]
1,COc1ccc(NC(=O)c2ccc(-c3ccc(-c4noc(C)n4)cc3C)cc2)cc1N1CCN(C)CC1,-57.8
2,COc1ccc(CCCOC(Cn2ccnc2)c2ccc(OC)cc2)cc1 (centres undefined),-31.3
3,CN(C)CCOc1ccc(-c2nc(-c3ccncc3)c(-c3ccc4c(c3)CC/C4=N\O)[nH]2)cc1,-45.8
4,Cc1c(C2CCN(CCc3ccccc3)CC2)noc1-c1ccc(Cl)cc1,-39.7
5,COc1cc2c(Nc3ccc(Cl)c(Cl)c3F)ncnc2cc1OC[C@@H]1C[C@@H]2CN(C)C[C@@H]2C1,-90.3
6,CC(=O)NCC(=O)N1[C@@H]2CC[C@H]1c1ccc(Nc3ncc(C(F)(F)F)c(NC4CCC4)n3)cc12,-44.1
7,COC(=O)C1=C(C)NC(C)=C(C(=O)OCCCN2CCC(c3ccccc3)(c3ccccc3)CC2)[C@@H]1c1cccc([N+](=O)[O-])c1,-91.4
8,Cc1c(C(=O)N2CCOc3ccc(-c4ccc(N)nc4)cc3C2)ccc(S(C)(=O)=O)c1F,-32.1
9,CC(C)[C@H]1c2ccc(F)cc2CC[C@@]1(CCN(C)CCCc1nc2ccccc2[nH]1)OC(=O)C1CC1,-90.4
10,Cc1cnc(Nc2ccc(N3CCN(C)CC3)cc2)nc1Nc1cccc(S(=O)(=O)NC(C)(C)C)c1,-89.4
11,O=C(CCCCCN1C(=O)c2cccc3cccc(c23)C1=O)NO,-71.7
12,Cc1ccc(C(=O)Nc2cccc(C(F)(F)F)c2)cc1Nc1nc(-c2cccnc2)nc2c1cnn2C,-24.4
13,Cc1cnc(Nc2ccc(OCCN3CCCC3)cc2)nc1Nc1cccc(S(=O)(=O)NC(C)(C)C)c1,-92.4
14,CC(NCCC(c1ccccc1)c1ccccc1)c1ccccc1 (centres undefined),-69.7
15,O=C(O)c1ccccc1-c1c2cc(I)c(=O)c(I)c-2oc2c(I)c(O)c(I)cc12,-16.3
16,CC(C)c1cc(-c2n[nH]c(=O)n2-c2ccc3c(ccn3C)c2)c(O)cc1O,-81.7
17,CNC(=O)c1c(F)cccc1Nc1nc(Nc2cc3c(cc2OC)CCN3C(=O)CN(C)C)nc2[nH]ccc12,-35
18,O=[N+]([O-])c1ccc2c(c1)S(=O)(=O)C=C2,-91
19,COc1ccc(NC(=O)c2ccc(-c3ccc(-c4noc(C)n4)cc3C)cc2)cc1OCCN(C)C,-90.6

row,Compound,cell viability activity [%]
1,COC(=O)C[C@](O)(CCCC(C)(C)O)C(=O)O[C@@H]1C(OC)=C[C@]23CCCN2CCc2cc4c(cc2[C@H]13)OCO4,-86.7
2,CC(C)(C)c1ccc(C(=O)CCCN2CCC(OC(c3ccccc3)c3ccccc3)CC2)cc1,-92.1
3,CN[C@H](C(=O)N[C@H](C(=O)N(C)[C@H](/C=C(\C)C(=O)O)C(C)C)C(C)(C)C)C(C)(C)c1ccccc1,-33.2
4,O=C1C(Cl)=C(NCCN2CCOCC2)C(=O)c2ncccc21,-94.7
5,CC(=O)c1cc2c(o1)C(=O)c1ccccc1C2=O,-96.4
6,CC(C)C[C@H](NC(=O)CNC(=O)c1cc(Cl)ccc1Cl)B(O)O,-89.7
7,CC(=O)OC1CC2CCC1(C)C2(C)C (centres undefined),-26.5
8,CCCS(=O)(=O)Nc1ccc(F)c(C(=O)c2c[nH]c3ncc(-c4ccc(Cl)cc4)cc23)c1F,-47.2
9,COc1cc(OC)cc(N(CCNC(C)C)c2ccc3ncc(-c4cnn(C)c4)nc3c2)c1,-64.7
10,CC1=C(C(=O)OC2CCCCC2)C(c2ccc([N+](=O)[O-])cc2)C2=C(CC(C)(C)CC2=O)N1 (centres undefined),-15.6
11,O=C(c1cn(Cc2cncn2Cc2ccc(Br)cc2)cc1-c1cccc2ccccc12)N1CCOCC1,-38.5
12,Cc1ccc(C(=O)N(CCCN)[C@@H](c2oc3cc(Cl)ccc3c(=O)c2Cc2ccccc2)C(C)C)cc1,-78.3
13,COc1ccc(F)c(F)c1C(=O)c1cnc(NC2CCN(S(C)(=O)=O)CC2)nc1N,-65.9
14,CCNC(=O)c1noc(-c2cc(C(C)C)c(O)cc2O)c1-c1ccc(CN2CCOCC2)cc1,-86
15,COc1ccc(S(=O)(=O)N(C(C)=O)c2ccccc2/C=C/c2cc[n+]([O-])cc2)cc1,-75.5
16,COc1cc([C@@H]2c3cc4c(cc3[C@@H](O[C@@H]3O[C@@H]5CO[C@@H](C)O[C@H]5[C@H](O)[C@H]3O)[C@H]3COC(=O)[C@H]23)OCO4)cc(OC)c1OP(=O)(O)O,-24.7
17,Cc1c(C(=O)Nc2ccc(N3CCC(N4CCOCC4)CC3)c(C#N)c2)cnn1-c1ccc(Cl)cc1,-33.4
18,NCCCCNCCCN,-2.46
